Source: the antibiotic and cytotoxicity screens of Wong et al. (2023)
The whole screen tested about 39,000 compounds, of which about 3,300 (8.5%) were called active. The entries come from a sample that favours actives as a whole.

Each compound was assayed on HepG2 (assay: cytotoxicity call (relative viability < 0.9)). Conditions: 10 µM.

| SMILES | cytotoxicity call |
| --- | --- |
| C[C@H]1CN([C@@H](C)CO)C(=O)c2cccc(NS(=O)(=O)c3cn(C)cn3)c2O[C@H]1CN(C)S(C)(=O)=O | inactive |
| COc1oc(C(=O)NC2CCCCC2)c(-c2ccc(Cl)cc2)c1S(=O)(=O)c1ccc(Br)cc1 | inactive |
| C[C@H]1CN([C@@H](C)CO)C(=O)c2cc(NS(=O)(=O)c3cn(C)cn3)ccc2O[C@@H]1CN(C)S(=O)(=O)c1ccc(Cl)cc1 | inactive |
| CC(C)(C[C@H]1CN(S(=O)(=O)c2cccc(C(F)(F)F)c2)c2cc(-c3cc(F)cc(OC(F)F)c3)ccc2O1)C(=O)O | inactive |
| C[C@H](CO)N1C[C@H](C)[C@H](CN(C)C(=O)C2CCOCC2)Oc2ncc(C#Cc3cccc(F)c3)cc2C1=O | inactive |
| C[C@H](CO)N1C[C@H](C)[C@H](CN(C)Cc2ccc(Oc3ccccc3)cc2)Oc2ccc(NC(=O)Nc3ccccc3)cc2C1=O | inactive |
| CN(C)CC(=O)N1CC(=O)N2[C@@H](CO)[C@@H](c3ccc(C#Cc4cccnc4)cc3)[C@@H]2C1 | inactive |
| O=C(NCc1cccc(F)c1)[C@@H]1[C@@H](CO)[C@@H]2Cn3c(cccc3=O)[C@H]1N2C(=O)c1cnccn1 | inactive |
| COc1ccc2c3c(n(c2c1)C)[C@@H](CO)N(CC1CCCC1)C[C@]13CCN(CC1)C(=O)Nc1ccccc1 | active |
| COc1ccc(NC(=O)Nc2cccc3c2O[C@@H](CN(C)Cc2ccc(Oc4ccccc4)cc2)[C@@H](C)CN([C@H](C)CO)C3=O)cc1 | active |
| C[C@@H]1CCCCO[C@H](CN(C)Cc2ccc(C(F)(F)F)cc2)[C@H](C)CN([C@@H](C)CO)C(=O)c2cc(NC(=O)NC3CCCCC3)ccc2O1 | active |
| C[C@H]1CN([C@@H](C)CO)C(=O)c2cc(NC(=O)Nc3ccc(F)cc3)ccc2O[C@@H]1CN(C)S(=O)(=O)c1cn(C)cn1 | inactive |
| COc1cc(O)c2c(=O)cc(C)oc2c1CC=C(C)C | inactive |
| CNC[C@H]1Oc2ccc(NS(=O)(=O)c3cn(C)cn3)cc2C(=O)N([C@@H](C)CO)C[C@H]1C | inactive |
| C[C@H]1CN([C@@H](C)CO)C(=O)c2cc(NC(=O)CCCN(C)C)ccc2O[C@H]1CN(C)S(=O)(=O)c1ccccc1 | inactive |
| C[C@H]1CN([C@@H](C)CO)C(=O)Cc2cc(NC(=O)Nc3ccc(F)cc3)ccc2O[C@H]1CN(C)Cc1ccc(Oc2ccccc2)cc1 | active |
| C[C@H](CO)N1C[C@H](C)[C@@H](CN(C)S(=O)(=O)c2ccccc2)Oc2ccc(NC(=O)CCN3CCOCC3)cc2CC1=O | inactive |
| C[C@@H]1CCCCO[C@@H](CN(C)S(=O)(=O)c2cccs2)[C@@H](C)CN([C@H](C)CO)C(=O)c2cc(NC(=O)CCC(F)(F)F)ccc2O1 | inactive |
| Cc1ccc(S(=O)(=O)N(C)C[C@@H]2OCCCC[C@@H](C)Oc3ccc(NC(=O)c4ccccc4)cc3C(=O)N([C@@H](C)CO)C[C@H]2C)cc1 | inactive |
| COc1cccc(CN(C)C[C@@H]2OCc3ccccc3-c3c(n(C)c4ccccc34)C(=O)N([C@@H](C)CO)C[C@@H]2C)c1 | inactive |
| CN(C)c1ccsc1C(=O)NN | inactive |
| C[C@@H]1O[C@H](O[C@@H]2[C@H](O)C[C@@]3(C)[C@@H](CC[C@]4(C)[C@H]3CC=C3[C@H]5CC(C)(C)CC[C@@]5(C(=O)O[C@H]5O[C@@H](C)[C@@H](O)[C@H](O[C@H]6OC[C@@H](O)[C@@H](O)[C@@H]6O)[C@H]5O[C@@H]5O[C@H](C)[C@H](O)[C@H](O[C@@H]6OC[C@H](O)[C@H](O[C@@H]7O[C@H](C)[C@@H](O)[C@H](O)[C@@H]7O)[C@H]6O)[C@H]5O)[C@@H](O)C[C@@]34C)[C@]2(C)CO)[C@@H](O)[C@H](O[C@H]2OC[C@@H](O)[C@@H](O[C@H]3OC[C@@H](O[C@H]4OC[C@@](O)(CO)[C@@H]4O)[C@@H](O)[C@@H]3O)[C@@H]2O)[C@@H]1O | inactive |
| C=CCCC(=O)N(C)[C@H](C)[C@@H](OC(=O)[C@@H]1[C@@H]2C=C[C@]3(O2)[C@H](CN(CC=C)Cc2ccccc2)N(C(C)(C)C)C(=O)[C@@H]13)c1ccccc1 | inactive |
